Source: PubChem BioAssay (NCATS)
Results filed as inconclusive are left out. Active and inactive are the calls of the source. Calls come from the whole dose curve; as a rule, active = well fitted curve in the direction sought with a large enough effect; inconclusive = small, poorly fitted or top-dose-only effect, or another doubt; inactive = no such curve, though single readings can be large; an effect the other way counts as inactive or inconclusive.

Legend:
[1] = qHTS of pediatric cancer cell lines to identify multiple opportunities for drug repurposing: Confirmatory screen for SK-N-MC cells (AID 1347111); conditions: SK-N-MC cell viability; series mostly up to 45.9 µM;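 note: cells exposed to compound for 48 h before the readout; nearly all actives have a fitted effect of over 70% in size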
Method in brief: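 Seed 500-1,000 cells/well; rest 5 h at 37 degrees C. Pin-transfer compounds, 11-point titration. Incubate 48 h. Add CellTiter-Glo, 15 min RT, read luminescence.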

[2] = qHTS of pediatric cancer cell lines to identify multiple opportunities for drug repurposing: Confirmatory screen for LAN-5 cells (AID 1347113); conditions: LAN-5 neuroblastoma cell viability; series mostly up to 45.9 µM; note: nearly all actives have a fitted effect of over 65% in size
Method in brief: (§1)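 Cells (500-1,000/well) rested 5 h, then received compounds for 48 h; metabolically active cells were measured by CellTiter-Glo luminescence. Final concentrations spanned up to 46 µM (MIPE, 11-point) or 0.59 nM-46 µM (NPC, 8-point) in primary screens, 11-point in follow-ups.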

[3] = qHTS of pediatric cancer cell lines to identify multiple opportunities for drug repurposing: Confirmatory screen for TC32 cells (AID 1347118); conditions: TC32 Ewing sarcoma cells viability qHTS; series mostly up to 45.9 µM;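 note: cells exposed to compound for 48 h before the read; nearly all actives have a fitted effect of over 65% in size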
Method in brief: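 TC32 cells, 500-1,000/well in growth medium, compound-treated 48 h at 37 °C; viability from CellTiter-Glo luminescence. Primary screen: MIPE 11-point (0.78 nM–46 µM final), NPC 8-point (0.59 nM–46 µM final); confirmatory at 11-point dilutions.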

[4] = qHTS of pediatric cancer cell lines to identify multiple opportunities for drug repurposing: Confirmatory screen for U-2 OS cells (AID 1347122); conditions: U-2 OS osteosarcoma cell viability; series mostly up to 45.9 µM; note: nearly all actives have a fitted effect of over 65% in size
Method in brief: as §1

[5] = qHTS of pediatric cancer cell lines to identify multiple opportunities for drug repurposing: Confirmatory screen for Rh41 cells (AID 1347123); conditions: Rh41 rhabdomyosarcoma cells, viability/cytotoxicity qHTS; series mostly up to 45.9 µM;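 note: 48 h compound exposure; nearly all actives have a fitted effect of over 60% in size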
Method in brief: as §1

[6] = qHTS of pediatric cancer cell lines to identify multiple opportunities for drug repurposing: Confirmatory screen for Rh18 cells (AID 1347125); conditions: Rh18 rhabdomyosarcoma cells, viability; series mostly up to 45.9 µM; note: nearly all actives have a fitted effect of over 55% in size
Method in brief: as §1

[7] = qHTS of pediatric cancer cell lines to identify multiple opportunities for drug repurposing: Confirmatory screen for DAOY cells (AID 1347114); conditions: DAOY medulloblastoma cells viability, cytotoxicity qHTS; series mostly up to 45.9 µM; note: nearly all actives have a fitted effect of over 65% in size
Method in brief: (§2)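 Viability measured as metabolically active cells via CellTiter-Glo luminescence following 48 hours of compound exposure, 11-point dilutions in confirmatory testing. 500-1,000 cells/well plated 5 hours before dosing; controls were DMSO and 2.3 µM bortezomib.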

[8] = qHTS of pediatric cancer cell lines to identify multiple opportunities for drug repurposing: Confirmatory screen for control Hh wild type fibroblast cells (AID 1347121); conditions: viability qHTS; series mostly up to 45.9 µM; note: nearly all actives have a fitted effect of over 70% in size
Method in brief: as §1

[9] = qHTS of pediatric cancer cell lines to identify multiple opportunities for drug repurposing: Confirmatory screen for SJ-GBM2 cells (AID 1347116); conditions: SJ-GBM2 glioblastoma cells, viability; series mostly up to 45.9 µM; note: nearly all actives have a fitted effect of over 60% in size
Method in brief: as §2

[10] = qHTS of pediatric cancer cell lines to identify multiple opportunities for drug repurposing: Confirmatory screen for RD cells (AID 1347124); conditions: RD rhabdomyosarcoma cell viability; series mostly up to 45.9 µM
Method in brief: as §1

Measured: Potency
Potency is the fitted concentration of half-maximal effect.

CC(COc1ccccc1)N(CCCl)Cc1ccccc1 (centres undefined)
active: [1] 10.4 µM | [2] 20.8 µM | [3] 7.37 µM | [5] 13.1 µM | [6] 18.5 µM
inactive: [4]

O=C(c1ccc(OCCN2CCCCC2)cc1)c1c(-c2ccc(O)cc2)sc2cc(O)ccc12
active: [1] 16.5 µM | [7] 32.9 µM | [3] 16.5 µM | [5] 20.8 µM
inactive: [8] | [4] | [6]

O=C(Nc1ccc([N+](=O)[O-])cc1Cl)c1cc(Cl)ccc1O
active: [1] 4.07 µM | [2] 3.23 µM | [7] 1.02 µM | [9] 4.07 µM | [3] 2.04 µM | [8] 3.62 µM | [4] 4.56 µM | [5] 1.15 µM | [10] 4.56 µM | [6] 3.62 µM

CCC1(c2ccccc2)C(=O)NCNC1=O
not listed: [1] | [3]
inactive: all other assays above

CCCCc1oc2ccccc2c1C(=O)c1cc(I)c(OCCN(CC)CC)c(I)c1
active: [1] 22.4 µM | [2] 35.5 µM | [7] 31.6 µM | [9] 79.4 µM | [3] 28.2 µM | [8] 70.8 µM | [4] 28.2 µM | [5] 17.8 µM | [6] 50.1 µM

O=C1c2c(O)ccc(O)c2C(=O)c2c(NCCNCCO)ccc(NCCNCCO)c21
active: [1] 0.208 µM | [2] 0.165 µM | [7] 7.37 µM | [9] 2.08 µM | [3] 0.131 µM | [8] 14.7 µM | [4] 5.22 µM | [5] 0.465 µM | [10] 2.61 µM | [6] 2.61 µM

Clc1ccc2nsnc2c1NC1=NCCN1
not listed: [10]
inactive: all other assays above

Clc1ccc(C(c2ccccc2Cl)C(Cl)Cl)cc1 (centres undefined)
not listed: [1] | [5] | [7]
inactive: all other assays above

NC12CC3CC(CC(C3)C1)C2
inactive: all assays above

NC(=O)NO
active: [3] 20.8 µM | [4] 23.3 µM
not listed: [9]
inactive: all other assays above

CC(C)NCC(O)c1ccc(O)c(O)c1 (centres undefined)
active: [1] 2.33 µM | [4] 7.37 µM
inactive: [7] | [8] | [10]

CC[C@@]1(O)C(=O)OCc2c1cc1n(c2=O)Cc2cc3c(CN(C)C)c(O)ccc3nc2-1
inactive: [8]
active: [1] 0.0465 µM | [2] 0.185 µM | [7] 5.22 µM | [9] 1.31 µM | [3] 0.0585 µM | [4] 10.4 µM | [5] 3.69 µM | [10] 5.85 µM | [6] 5.22 µM

CC(CCc1ccc(O)cc1)NCCc1ccc(O)c(O)c1 (centres undefined)
active: [1] 9.27 µM | [3] 20.8 µM
not listed: [9]
inactive: all other assays above

COc1cc2c(c(OC)c1OC)-c1ccc(OC)c(=O)cc1[C@@H](NC(C)=O)CC2
inactive: [8] | [6]
active: [1] 0.0398 µM | [2] 0.0891 µM | [7] 0.02 µM | [3] 0.0355 µM | [4] 0.112 µM | [10] 0.0708 µM

CS(=O)(=O)CCNCc1ccc(-c2ccc3ncnc(Nc4ccc(OCc5cccc(F)c5)c(Cl)c4)c3c2)o1
inactive: [10]
active: [4] 20.8 µM | [5] 8.27 µM | [6] 14.7 µM

CC(C)C(=O)Nc1ccc([N+](=O)[O-])c(C(F)(F)F)c1
inactive: [2] | [8]
active: [7] 16.5 µM

CC#C[C@]1(O)CC[C@H]2[C@@H]3CCC4=CC(=O)CCC4=C3[C@@H](c3ccc(N(C)C)cc3)C[C@@]21C
active: [3] 18.5 µM | [5] 23.3 µM
inactive: [9] | [8] | [10]

CC(C)Cc1ccc(C(C)C(=O)O)cc1 (centres undefined)
active: [1] 3.69 µM | [7] 3.69 µM | [9] 1.31 µM | [3] 3.69 µM | [5] 4.65 µM | [10] 1.31 µM
inactive: [8] | [6]

CS(=O)(=O)Nc1ccc([N+](=O)[O-])cc1Oc1ccccc1
active: [5] 18.5 µM
inactive: [2] | [8] | [4] | [6]

CN1CCN(CCCN2c3ccccc3Sc3ccc(Cl)cc32)CC1
active: [1] 3.69 µM | [2] 16.5 µM | [7] 20.8 µM | [4] 5.85 µM | [5] 11.7 µM | [10] 18.5 µM
inactive: [8]

CN(C)CCCN1c2ccccc2CCc2ccc(Cl)cc21
active: [7] 20.8 µM | [5] 10.4 µM
inactive: [9] | [3] | [8]

COC(=O)Nc1nc2ccc(C(=O)c3cccs3)cc2[nH]1
active: [1] 0.147 µM | [2] 0.522 µM | [7] 0.131 µM | [3] 0.131 µM | [4] 0.208 µM | [10] 0.233 µM
inactive: [8] | [6]

CN(Cc1cnc2nc(N)nc(N)c2n1)c1ccc(C(=O)N[C@@H](CCC(=O)O)C(=O)O)cc1
active: [1] 0.0369 µM | [7] 0.117 µM | [3] 0.0369 µM | [10] 0.0827 µM
inactive: [2] | [8] | [6]
